Values joined by “and” are separate entries in the source; they are usually repeats but may differ in a detail not shown here. Equal entries are not always repeated. Records with an inconclusive call do not appear. Active and inactive are the calls of the source. Unless noted, the call rests on the fitted dose curve; in most records, active means well fitted curve in the direction sought with a large enough effect in the repeat runs; inconclusive means weak or mixed curves; inactive means no such curve, though single readings can be large; an effect the other way counts as inactive or inconclusive.
Experiments:
[1] = qHTS assay to identify small molecule agonists of the estrogen receptor alpha (ER-alpha) signaling pathway in the presence of an antagonist - cell viability counter screen (AID 1259386);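 further: cells exposed to compounds for 22 h at 37 °C before the viability read; nearly all actives have a fitted effect of over 30% in size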; further: potency means the concentration at half of the fitted maximal effect
In short: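 In this counter screen, compound effects on VM7Luc4E2 viability were tested in the presence of the antagonist ICI-182,780 at 10.0nM final. Compounds were dosed at 15 concentrations, exposure lasted 22hr, and the CellTiter-Fluor signal was read.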

[2] = target: Progesterone receptor (Homo sapiens) (UniProt P06401); assay: qHTS assay to identify small molecule antagonists of the progesterone receptor (PR) signaling pathway (AID 1346795; active means well fitted inhibition curve with a large enough effect in the signal ratio in the repeat runs, not every such curve was filed as active; the % refers to the signal ratio; further: potency means the concentration at half of the fitted maximal effect)
Sequence of Progesterone receptor (Homo sapiens) (P06401 whole entry, looked up): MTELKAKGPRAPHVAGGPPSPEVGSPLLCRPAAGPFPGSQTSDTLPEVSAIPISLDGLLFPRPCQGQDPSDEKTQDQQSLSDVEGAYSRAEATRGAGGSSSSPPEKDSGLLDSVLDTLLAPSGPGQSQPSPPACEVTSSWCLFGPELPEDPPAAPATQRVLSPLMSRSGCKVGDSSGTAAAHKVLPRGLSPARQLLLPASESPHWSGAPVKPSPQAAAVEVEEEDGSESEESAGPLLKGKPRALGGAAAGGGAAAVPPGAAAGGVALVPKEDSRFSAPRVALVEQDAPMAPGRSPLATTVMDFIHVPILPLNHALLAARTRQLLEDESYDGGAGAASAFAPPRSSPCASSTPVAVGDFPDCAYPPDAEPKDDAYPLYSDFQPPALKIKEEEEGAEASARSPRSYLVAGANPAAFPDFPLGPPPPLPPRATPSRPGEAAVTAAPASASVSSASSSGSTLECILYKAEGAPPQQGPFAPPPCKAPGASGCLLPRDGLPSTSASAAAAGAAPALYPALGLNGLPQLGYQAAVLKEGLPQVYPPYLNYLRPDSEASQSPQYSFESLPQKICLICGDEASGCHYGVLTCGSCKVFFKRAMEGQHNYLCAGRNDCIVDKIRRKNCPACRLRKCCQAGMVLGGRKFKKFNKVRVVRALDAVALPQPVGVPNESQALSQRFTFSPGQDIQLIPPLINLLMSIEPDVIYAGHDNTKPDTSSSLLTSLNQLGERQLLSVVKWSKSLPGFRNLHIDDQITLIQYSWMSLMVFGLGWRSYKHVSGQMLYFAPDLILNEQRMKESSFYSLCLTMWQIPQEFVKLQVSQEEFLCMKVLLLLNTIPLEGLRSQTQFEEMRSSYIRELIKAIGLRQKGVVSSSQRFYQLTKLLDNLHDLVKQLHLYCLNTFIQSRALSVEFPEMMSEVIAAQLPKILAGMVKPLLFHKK
In short: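 PR-UAS-bla HEK293T cells carrying a UAS-driven beta-lactamase reporter were plated in medium with 2% charcoal-stripped FBS and rested 6 hr at 37C. Compounds were added with 1 nM R5020 (final) for 16 hr, then FRET substrate loaded 2 hr at room temperature.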

[3] = qHTS assay to identify small molecule antagonists of the progesterone receptor (PR) signaling pathway - cell viability counter screen (AID 1346798); further: nearly all actives have a fitted effect of over 50% in size; further: potency means the concentration at half of the fitted maximal effect
In short: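 PR-UAS-bla HEK293T cells in medium with 2% charcoal-stripped FBS were treated with compounds plus R5020 for 16 hr at 37C. Cell viability was then read by CellTiter-Glo luminescence after 30 min at room temperature in the same wells.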

[4] = qHTS assay to identify small molecule agonists of the progesterone receptor (PR) signaling pathway - cell viability counter screen (AID 1346799; calls by dose curve; further: nearly all actives have a fitted effect of over 45% in size; further: potency means the concentration at half of the fitted maximal effect)
In short: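 PR-UAS-bla HEK293T cells, 3,000 per well in medium with 2% charcoal-stripped FBS, were preincubated 6 hr at 37C, then exposed to compounds for 16 hr; viability was read as CellTiter-Glo luminescence after 30 min at room temperature.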

[5] = qHTS assay to identify small molecule antagonists of the TGF-beta/Smad signaling pathway - cell viability counter screen (AID 1346824); further: nearly all actives have a fitted effect of over 50% in size; further: potency means the concentration at half of the fitted maximal effect
In short: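 Cytotoxicity counter-screen run in the same wells as the beta-lactamase Smad reporter read: CellTiter-Glo luminescence after 30 min at room temperature. HEK 293T SBE-bla cells had 5 hr compound exposure at 37 C with TGF-beta1 (0.25 ng/mL stock).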

[6] = qHTS assay to identify small molecule agonists of the TGF-beta/Smad signaling pathway - cell viability counter screen (AID 1346829); further: nearly all actives have a fitted effect of over 45% in size; further: potency means the concentration at half of the fitted maximal effect
In short: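 CellTiter-Glo luminescence readout; SBE-bla HEK 293T cells, overnight plating, compound 5 hr at 37 C/5% CO2, then bla substrate 2 hr RT, then CellTiter-Glo 30 min RT.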

[7] = qHTS assay to identify small molecule agonists of the TGF-beta/Smad signaling pathway (AID 1346859; active means well fitted activation curve with a large enough effect in the signal ratio in the repeat runs, not every such curve was filed as active; the % refers to the signal ratio; further: potency means the concentration at half of the fitted maximal effect; on activation: series mostly up to about 77 µM; on the % scale 0 is the no-effect control and ±100 the full control effect)
In short: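 HEK 293T cells stably carrying a beta-lactamase reporter driven by the Smad binding element were seeded overnight, exposed to DMSO-dissolved compounds for 5 hr at 37 C, 5% CO2, then loaded with FRET substrate for 2 hr at room temperature.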

[8] = target: Thyrotropin-releasing hormone receptor (Homo sapiens) (UniProt P34981); assay: qHTS assay to identify small molecule antagonists of the thyrotropin-releasing hormone receptor (TRHR) signaling pathway (AID 1346877; active means well fitted inhibition curve with a large enough effect in the repeat runs, not every such curve was filed as active; further: series mostly up to about 51 µM; on the % scale 0 is the no-effect control and ±100 the full control effect)
Sequence of Thyrotropin-releasing hormone receptor (Homo sapiens) (P34981 whole entry, looked up): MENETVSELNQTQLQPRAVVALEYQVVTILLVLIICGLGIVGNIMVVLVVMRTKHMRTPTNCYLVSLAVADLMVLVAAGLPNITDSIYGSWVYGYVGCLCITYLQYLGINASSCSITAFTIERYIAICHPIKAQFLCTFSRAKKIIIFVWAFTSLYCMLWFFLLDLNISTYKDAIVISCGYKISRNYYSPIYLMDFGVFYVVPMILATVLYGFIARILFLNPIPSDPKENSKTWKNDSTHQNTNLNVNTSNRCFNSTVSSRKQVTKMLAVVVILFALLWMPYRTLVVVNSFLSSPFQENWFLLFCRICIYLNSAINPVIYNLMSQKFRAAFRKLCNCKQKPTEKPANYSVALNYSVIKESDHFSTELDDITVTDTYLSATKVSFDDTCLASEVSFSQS
In short: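 Kinetic fluorescence (3 min, 1 s resolution) following stimulation with TRH at 1 nM final; HEK293 cells bearing human TRHR; 5 min compound preincubation at RT; concentration-response over 15 points, triplicates.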

[9] = target: Thyrotropin-releasing hormone receptor (Homo sapiens) (UniProt P34981); assay: qHTS assay to identify small molecule agonists of the thyrotropin-releasing hormone receptor (TRHR) signaling pathway (AID 1346891; calls by dose curve; further: series mostly up to about 58 µM; on the % scale 0 is the no-effect control and ±100 the full control effect)
In short: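 TRHR-expressing HEK293 cells were plated 18 h at 37 °C/5% CO2, loaded with calcium dye 2 h at 37 °C, then given compound in DMSO; fluorescence was read kinetically for 3 min at 1 s intervals.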

[10] = Human pregnane X receptor (PXR) small molecule agonists, qHTS cell viability counter screen (AID 1346977); further: nearly all actives have a fitted effect of over 50% in size; further: potency means the concentration at half of the fitted maximal effect
In short: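 PXR-Luc HepG2 cells in medium with 5% charcoal-stripped FBS were pre-incubated 5hr, then exposed to compounds for 24hr at 37C. Viability was read in the same wells by CellTiter-Fluor fluorescence, reagent added after 23hr with a 1hr incubation.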

[11] = Caspase-3/7 induction in CHO-K1 cells by small molecules, qHTS cell viability counter screen (AID 1346979); further: nearly all actives have a fitted effect of over 35% in size; further: potency means the concentration at half of the fitted maximal effect
In short: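 Wild-type CHO-K1 cells were seeded at 1,500 per well, rested 5hr at 37 C, then exposed to compounds in DMSO. After 16hr, CellTiter-Fluor reagent was added and fluorescence read 1hr later as the viability measure.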

[12] = target: Nuclear receptor subfamily 1 group I member 2 (Homo sapiens) (UniProt O75469); assay: Human pregnane X receptor (PXR) small molecule agonists, qHTS assay (AID 1346982); further: nearly all actives have a fitted effect of over 35% in size; further: potency means the concentration at half of the fitted maximal effect
Sequence of Nuclear receptor subfamily 1 group I member 2 (Homo sapiens) (O75469 whole entry, looked up): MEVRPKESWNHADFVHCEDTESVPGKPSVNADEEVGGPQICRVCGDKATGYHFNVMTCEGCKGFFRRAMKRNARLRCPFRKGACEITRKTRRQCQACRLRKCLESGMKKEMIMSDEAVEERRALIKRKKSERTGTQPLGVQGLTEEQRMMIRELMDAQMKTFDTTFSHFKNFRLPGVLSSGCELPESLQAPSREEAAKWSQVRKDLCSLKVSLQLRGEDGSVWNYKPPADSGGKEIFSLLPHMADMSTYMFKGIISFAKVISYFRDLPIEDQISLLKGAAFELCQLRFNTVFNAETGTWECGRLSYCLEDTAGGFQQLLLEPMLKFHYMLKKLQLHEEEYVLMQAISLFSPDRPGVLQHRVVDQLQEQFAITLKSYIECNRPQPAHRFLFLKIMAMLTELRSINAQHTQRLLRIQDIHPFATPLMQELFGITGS
In short: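 Reporter HepG2 cells expressing PXR-Luc are cultured in charcoal-stripped FBS (5%), treated with compounds for 24 hr at 37 C, and assayed by ONE-Glo luminescence after 30 min at room temperature.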

[13] = target: Cytochrome P450 2D6 (Homo sapiens) (UniProt P10635); assay: Cytochrome P450 Family 2 Subfamily D Member 6 (CYP2D6) small molecule antagonists: luciferase reporter qHTS assay (AID 1671196); further: nearly all actives have a fitted effect of over 50% in size; further: potency means the concentration at half of the fitted maximal effect
Sequence of Cytochrome P450 2D6 (Homo sapiens) (P10635 whole entry, looked up): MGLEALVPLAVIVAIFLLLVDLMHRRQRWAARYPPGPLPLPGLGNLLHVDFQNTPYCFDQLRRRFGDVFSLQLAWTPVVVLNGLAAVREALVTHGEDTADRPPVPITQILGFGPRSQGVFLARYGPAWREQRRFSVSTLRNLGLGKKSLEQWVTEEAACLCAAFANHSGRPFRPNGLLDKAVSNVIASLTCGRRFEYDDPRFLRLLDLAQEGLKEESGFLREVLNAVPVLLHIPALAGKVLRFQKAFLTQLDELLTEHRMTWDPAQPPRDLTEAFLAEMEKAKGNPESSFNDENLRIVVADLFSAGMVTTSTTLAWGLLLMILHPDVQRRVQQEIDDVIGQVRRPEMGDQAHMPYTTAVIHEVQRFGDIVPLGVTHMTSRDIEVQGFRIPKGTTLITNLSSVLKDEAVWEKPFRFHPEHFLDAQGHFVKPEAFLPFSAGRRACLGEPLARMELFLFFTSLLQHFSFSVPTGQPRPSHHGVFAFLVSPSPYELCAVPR
In short: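 Test chemicals meet CYP2D6 plus proluciferin substrate (10 min, RT); NADPH regenerating solution then drives turnover for 1 h. Detection reagent halts the reaction; luminescence measured after 20 min.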

[14] = target: Progesterone receptor (Homo sapiens) (UniProt P06401); assay: qHTS assay to identify small molecule agonists of the progesterone receptor (PR) signaling pathway (AID 1346784; calls by dose curve; further: nearly all actives have a fitted effect of over 30% in size; further: potency means the concentration at half of the fitted maximal effect; on activation: on the % scale 0 is the no-effect control and ±100 the full control effect)
In short: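 PR-UAS-bla HEK 293T cells carrying a UAS-driven beta-lactamase reporter were seeded in medium with 2% charcoal-stripped FBS, preincubated 6 hr at 37C, then exposed to compounds in DMSO for 16 hr; agonism was read by LiveBLAzer B/G FRET fluorescence.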

[15] = Caspase-3/7 induction in HepG2 cells by small molecules, qHTS assay (AID 1346978); further: nearly all actives have a fitted effect of over 15% in size; further: potency means the concentration at half of the fitted maximal effect
In short: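 Caspase-3/7 induction was measured by Caspase-Glo 3/7 luminescence (30 min, room temperature) after a 17 hr compound exposure of wild-type HepG2 cells seeded at 2,000 per well and pre-incubated 5 hr.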

[16] = Caspase-3/7 induction in CHO-K1 cells by small molecules, qHTS assay (AID 1346980); further: nearly all actives have a fitted effect of over 15% in size; further: potency means the concentration at half of the fitted maximal effect
In short: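 Luminescent Caspase-Glo 3/7 read (30min, room temperature) quantified apoptosis induction. Cells were wild-type CHO-K1, treated with compound for 17hr at 37 C and 5% CO2.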

[17] = Caspase-3/7 induction in HepG2 cells by small molecules, qHTS cell viability counter screen (AID 1346981); further: nearly all actives have a fitted effect of over 30% in size; further: potency means the concentration at half of the fitted maximal effect
In short: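 In this quantitative HTS counter screen, compounds delivered in DMSO were left on unmodified HepG2 cells for 16 hr at 37 C. Viability was then determined fluorometrically with CellTiter-Fluor, in parallel with caspase-3/7 induction in the same wells.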

[18] = target: Nuclear receptor subfamily 1 group I member 2 (Rattus norvegicus) (UniProt Q9R1A7); assay: Rat pregnane X receptor (rPXR) activation by small molecules, qHTS assay (AID 1346983); conditions: rPXR luciferase reporter cells, One-Glo luminescence, 24 h; max activation: active compounds read high; further: on the % scale 0 is the no-effect control and ±100 the full control effect; nearly all actives have a fitted effect of over 20% in size
Sequence of Nuclear receptor subfamily 1 group I member 2 (Rattus norvegicus) (Q9R1A7 whole entry, looked up): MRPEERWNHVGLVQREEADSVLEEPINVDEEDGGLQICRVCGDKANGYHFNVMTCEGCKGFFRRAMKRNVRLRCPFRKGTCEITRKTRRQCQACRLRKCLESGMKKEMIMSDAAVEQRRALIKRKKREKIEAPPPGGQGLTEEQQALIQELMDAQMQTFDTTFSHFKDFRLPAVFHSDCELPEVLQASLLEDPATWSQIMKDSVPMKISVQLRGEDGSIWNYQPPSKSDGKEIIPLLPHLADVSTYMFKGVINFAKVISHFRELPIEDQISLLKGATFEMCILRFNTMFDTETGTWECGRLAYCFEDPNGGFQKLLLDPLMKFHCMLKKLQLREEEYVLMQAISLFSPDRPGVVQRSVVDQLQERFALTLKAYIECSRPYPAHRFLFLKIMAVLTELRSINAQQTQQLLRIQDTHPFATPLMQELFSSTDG
In short: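 Luminescent readout (One-Glo luciferase, 30 min room temperature) followed 24 hr compound treatment at 37 C of rPXR cells plated 2,000 per well and preincubated 5hr; qHTS format with compounds delivered in DMSO.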

[19] = target: Nuclear receptor subfamily 1 group I member 2 (Homo sapiens) (UniProt O75469); assay: Human pregnane X receptor (PXR) activation by small molecules, qHTS assay (AID 1346985); further: potency means the concentration at half of the fitted maximal effect; nearly all actives have a fitted effect of over 40% in size
In short: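 DPX-2 cells (HepG2 co-transfected with a PXR response element and a CYP3A4-promoter luciferase construct) were seeded at 2,000 per well, rested 5 hr at 37C, then exposed to DMSO-dissolved compounds for 24 hr. Activation was read as luciferase luminescence.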

CCCCCCCCCCCC(=O)NCCCN(C)C
active: Potency [2] 61.1 µM | Potency [3] 54.5 µM | Potency [4] 30.6 µM | Potency [5] 49 µM | Potency [6] 54.9 µM | Potency [10] 38.6 µM | Potency [11] 54.5 µM | Potency [12] 24.3 µM | Potency [13] 12.6 µM
inactive: Potency [1] | Potency [7] | Potency [8] | Potency [9]

Nc1c2ccccc2nc2ccccc12
inactive: Potency [1] | Potency [5] | Potency [6] | Potency [17]
active: Potency [14] 4.79 µM | Potency [7] 23.9 µM | Potency [15] 21.4 µM and 11.9 µM | Potency [16] 12 µM | Potency [13] 700 nM and 11 µM

Nc1ccc(N)c2ccccc12
inactive: Potency [4] | Potency [8] | Potency [16]
active: Potency [1] 30.6 µM | Potency [2] 54.4 µM | Potency [10] 24.3 µM | Potency [11] 30.6 µM | Potency [12] 8.63 µM | Potency [13] 3.99 µM

OCc1c[nH]c2ccccc12
inactive: Potency [1] | Potency [8] | Potency [9] | Potency [15]
active: Potency [2] 25.8 µM | Potency [11] 64.8 µM | Potency [12] 24.3 µM

CC(C)C(C)(C)C(C)(C)C(C)(C)S
active: Potency [12] 27.3 µM | Potency [13] 39.9 µM
inactive: Potency [1] | Potency [14] | Potency [5] | Potency [6] | Potency [7] | Potency [8] | Potency [9] | Potency [10] | Potency [15] | Potency [16]

COc1cccc2c1C(=O)c1c(O)c3c(c(O)c1C2=O)C[C@@](O)(C(=O)CO)C[C@@H]3O[C@H]1C[C@H](N)[C@H](O[C@@H]2CCCCO2)[C@H](C)O1
inactive: Potency [3] | Potency [4] | Potency [5] | Potency [6] | Potency [7] | Potency [8] | Potency [9] | Potency [16] | Potency [12]
active: Potency [1] 23.7 µM | Potency [10] 1.68 µM | Potency [15] 2.37 µM | Potency [11] 6.68 µM | Potency [17] 8.41 µM

Oc1ccc2cc(SSc3ccc4cc(O)ccc4c3)ccc2c1
inactive: Potency [1] | Potency [3] | Potency [5] | Potency [7] | Potency [8] | Potency [9] | Potency [10] | Potency [15] | Potency [16]
active: Potency [2] 30.7 µM and 48.6 µM | Potency [11] 48.6 µM and 54.5 µM | Potency [12] 17.2 µM and 15.4 µM

CSc1ccc2c(c1)C(N1CCN(C)CC1)Cc1ccccc1S2 (stereo unspecified)
active: Potency [2] 26.6 µM | Potency [3] 26.6 µM | Potency [4] 33.5 µM | Potency [11] 29.8 µM | Potency [13] 1.74 µM
inactive: Potency [1] | Potency [6] | Potency [7] | Potency [8] | Potency [9] | Potency [16] | Potency [12] | max activation [18] -6.14%

CC(C)OC(=O)c1cc2c(OCC(O)CNC(C)(C)C)cccc2[nH]1 (stereo unspecified)
inactive: Potency [1] | Potency [14] | Potency [5] | Potency [6] | Potency [7] | Potency [8] | Potency [15] | Potency [11] | Potency [16] | Potency [17]
active: Potency [13] 13.8 µM

CN1CCN(CCC(=O)N2c3ccccc3Sc3ccc(C(F)(F)F)cc32)CC1
active: Potency [2] 26.6 µM | Potency [3] 18.8 µM | Potency [4] 23.7 µM | Potency [10] 26.6 µM | Potency [11] 23.7 µM | Potency [17] 29.8 µM | Potency [19] 15.8 µM | Potency [13] 0.155 µM
inactive: Potency [1] | Potency [5] | Potency [7] | Potency [8] | Potency [9] | Potency [16] | Potency [12] | max activation [18] -0.926%

CCN(C(=O)N(CC)c1ccccc1)c1ccccc1
active: Potency [2] 30.6 µM | Potency [12] 30.6 µM
inactive: Potency [1] | Potency [3] | Potency [4] | Potency [5] | Potency [6] | Potency [7] | Potency [8] | Potency [10] | Potency [11] | Potency [16] | Potency [17] | Potency [13]

Nc1nc2ccccc2n1Cc1ccc(F)cc1
inactive: Potency [3] | Potency [4] | Potency [5] | Potency [6] | Potency [7] | Potency [8] | Potency [16]
active: Potency [1] 29.8 µM | Potency [11] 23.7 µM | Potency [12] 26.6 µM | Potency [13] 0.692 µM

CCCN(CCC)c1c([N+](=O)[O-])cc(C(F)(F)F)c(N)c1[N+](=O)[O-]
inactive: Potency [9]
active: Potency [1] 60.9 µM | Potency [3] 34.3 µM | Potency [4] 21.6 µM | Potency [6] 48.9 µM | Potency [10] 48.4 µM | Potency [15] 60.9 µM | Potency [11] 43.1 µM | Potency [16] 54.3 µM | Potency [17] 54.3 µM | Potency [12] 4.84 µM

OCCCCCCCCCCCCBr
inactive: Potency [1] | Potency [3] | Potency [4] | Potency [6] | Potency [7] | Potency [10] | Potency [15] | Potency [16] | Potency [17] | Potency [12] | Potency [13]

CCCCCCCCCCCC[N+](C)(C)CCCCCCCCCCCC
inactive: Potency [8] | Potency [9] | Potency [16] | Potency [12]
active: Potency [1] 68.6 µM | Potency [3] 43.3 µM | Potency [4] 19.3 µM | Potency [5] 43.6 µM | Potency [6] 34.7 µM | Potency [10] 27.3 µM | Potency [11] 17.2 µM | Potency [17] 27.3 µM | Potency [13] 20 µM
